Targets with a hit are over-represented here; the source holds about 8,800 in all. About 0.5% of all pairs of compound and target were hits.
Tests used:
Assay in all cases: log2 fold change, soluble protein after heating vs DMSO (PISA); higher = thermal stabilisation; K562 lysate, 10 uM; active = over 0.2 and 3.5 SD of the protein, either way, in both replicates (recomputed)
erlotinib = compound: C#Cc1cccc(Nc2ncnc3cc(OCCOC)c(OCCOC)cc23)c1 [erlotinib]
Method in brief: (§1)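 Log-two fold change in thermal stability relative to solvent controls is reported from duplicates. For each sample, crude K562 extract from dounce-homogenised pellets in PBS pH 7.4 with 1 mM MgCl2, at 1 mg/mL protein, was treated with 10 μM compound for 30 min. Aliquots heated for 3 min across 48°C-58°C were pooled, brought to 0.5% NP-40 at 4°C and cleared at 21,000xg for 90 min. The supernatant was quantified by TMTpro 16plex LC-MS/MS with channel sums equalised.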

[1] = compound: C/C(=N\NC(=O)C1=CC(=CC=C1)S(=O)(=O)N2CCOCC2)/C3=C(C=CC(=C3)Cl)O
Method in brief: as §1

[2] = compound: C1=CC(=CC=C1C2=NC3=C(N2)C=C(C=C3)C(=O)N)OC4=CC=C(C=C4)Cl
Method in brief: as §1

[3] = compound: C1=CC2=C(C=CC(=C2)/C=C\3/C(=O)NC(=NCC4=CC=CS4)S3)N=C1
Method in brief: as §1

[4] = compound: C1=CC=C(C=C1)C2=NC(=C(N2)C3=CC=NC=C3)C4=CC(=C(C=C4)Cl)O
Method in brief: as §1

[5] = compound: C1=CC=C2C(=C1)C3=NNC4=CC=CC(=C43)C2=O
Method in brief: as §1

[6] = compound: C1CCN(C1)C(=O)NC2=CC=CC(=C2)NC3=NC=C(C(=N3)NCCC4=CN=CN4)Br
Method in brief: as §1

[7] = compound: C1CN(CCC1(CC2=CC=C(C=C2)Cl)N)C3=NC=NC4=C3C=CN4
Method in brief: as §1

IRAK-1-4 Inhibitor I = compound: C1COCCN1CCN2C3=CC=CC=C3N=C2NC(=O)C4=CC(=CC=C4)[N+](=O)[O-] [IRAK-1-4 Inhibitor I]
Method in brief: as §1

[8] = compound: C1=CC2=NC=CN=C2C=C1/C=C/3\C(=O)NC(=O)S3
Method in brief: as §1

Measured: log2 fold change

TPM3 isoform 3 (UniProt P06753)
Chain of UniProt P06753 (P06753 whole entry, looked up): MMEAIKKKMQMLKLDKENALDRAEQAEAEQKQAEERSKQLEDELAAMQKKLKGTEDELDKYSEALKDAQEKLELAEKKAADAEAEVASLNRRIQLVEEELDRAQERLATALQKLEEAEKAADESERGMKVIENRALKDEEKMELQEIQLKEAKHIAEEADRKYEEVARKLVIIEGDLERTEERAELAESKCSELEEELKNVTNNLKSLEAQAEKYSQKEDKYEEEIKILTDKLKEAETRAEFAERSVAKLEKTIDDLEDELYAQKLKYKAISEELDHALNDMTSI
inactive: erlotinib -0.074 | [1] -0.007 | [2] -0.076 | [3] -0.006 | [4] -0.033 | [5] 0.08 | [6] 0.084 | [7] -0.068 | IRAK-1-4 Inhibitor I -0.016

TCF20 (UniProt Q9UGU0)
Chain of UniProt Q9UGU0 (Q9UGU0 whole entry, looked up): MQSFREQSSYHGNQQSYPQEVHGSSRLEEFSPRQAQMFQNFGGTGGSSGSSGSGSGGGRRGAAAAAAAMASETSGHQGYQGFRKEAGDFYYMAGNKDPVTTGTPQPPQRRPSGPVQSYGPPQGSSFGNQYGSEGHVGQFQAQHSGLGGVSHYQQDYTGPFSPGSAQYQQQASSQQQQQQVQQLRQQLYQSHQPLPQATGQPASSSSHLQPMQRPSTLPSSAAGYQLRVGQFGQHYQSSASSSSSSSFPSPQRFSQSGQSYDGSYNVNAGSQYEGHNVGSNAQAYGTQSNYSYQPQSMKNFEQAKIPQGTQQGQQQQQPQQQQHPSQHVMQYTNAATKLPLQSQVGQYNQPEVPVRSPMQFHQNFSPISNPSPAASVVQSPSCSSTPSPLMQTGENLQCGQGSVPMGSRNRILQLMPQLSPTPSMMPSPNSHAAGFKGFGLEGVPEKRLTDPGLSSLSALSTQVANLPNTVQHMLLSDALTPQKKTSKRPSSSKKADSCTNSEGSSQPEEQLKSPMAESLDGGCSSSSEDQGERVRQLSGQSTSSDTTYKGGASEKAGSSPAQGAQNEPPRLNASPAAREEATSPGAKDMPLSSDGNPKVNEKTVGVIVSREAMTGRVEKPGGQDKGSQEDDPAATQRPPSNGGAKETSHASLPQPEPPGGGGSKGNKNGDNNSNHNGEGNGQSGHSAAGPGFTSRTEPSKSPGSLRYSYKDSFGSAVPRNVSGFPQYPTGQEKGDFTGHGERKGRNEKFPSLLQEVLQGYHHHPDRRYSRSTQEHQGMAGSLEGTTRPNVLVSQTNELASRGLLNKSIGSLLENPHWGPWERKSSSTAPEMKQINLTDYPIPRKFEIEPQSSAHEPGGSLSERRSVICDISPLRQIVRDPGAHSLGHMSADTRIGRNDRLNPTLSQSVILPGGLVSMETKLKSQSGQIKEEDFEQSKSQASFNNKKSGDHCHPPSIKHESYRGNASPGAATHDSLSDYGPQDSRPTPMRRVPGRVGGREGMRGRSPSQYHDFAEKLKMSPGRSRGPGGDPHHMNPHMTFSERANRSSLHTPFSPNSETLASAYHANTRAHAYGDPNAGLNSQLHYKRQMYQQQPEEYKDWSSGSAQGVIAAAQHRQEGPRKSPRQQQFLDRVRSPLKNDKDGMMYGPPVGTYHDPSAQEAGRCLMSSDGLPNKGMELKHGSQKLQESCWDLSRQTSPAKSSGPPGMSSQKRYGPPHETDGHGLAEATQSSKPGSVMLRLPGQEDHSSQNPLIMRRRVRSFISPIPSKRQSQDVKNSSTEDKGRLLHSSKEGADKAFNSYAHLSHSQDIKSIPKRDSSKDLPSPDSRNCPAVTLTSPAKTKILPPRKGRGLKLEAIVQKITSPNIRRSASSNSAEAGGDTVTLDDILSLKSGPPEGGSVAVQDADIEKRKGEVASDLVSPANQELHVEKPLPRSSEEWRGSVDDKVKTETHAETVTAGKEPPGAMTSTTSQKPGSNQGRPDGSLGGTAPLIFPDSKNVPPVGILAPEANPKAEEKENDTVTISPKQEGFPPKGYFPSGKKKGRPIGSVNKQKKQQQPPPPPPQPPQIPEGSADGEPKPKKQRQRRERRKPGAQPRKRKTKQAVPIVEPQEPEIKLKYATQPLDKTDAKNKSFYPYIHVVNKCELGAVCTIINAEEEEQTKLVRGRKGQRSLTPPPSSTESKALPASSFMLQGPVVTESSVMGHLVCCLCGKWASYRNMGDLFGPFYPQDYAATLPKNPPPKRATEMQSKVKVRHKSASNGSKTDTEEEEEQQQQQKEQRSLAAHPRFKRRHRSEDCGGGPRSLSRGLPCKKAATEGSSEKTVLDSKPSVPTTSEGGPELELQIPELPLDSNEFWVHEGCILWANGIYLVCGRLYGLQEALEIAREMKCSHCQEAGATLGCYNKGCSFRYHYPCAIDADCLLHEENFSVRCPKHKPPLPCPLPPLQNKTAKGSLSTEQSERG
inactive: erlotinib -0.04 | [2] -0.001 | [8] 0.039

TENM4 (UniProt Q6N022)
inactive: [8] -0.334

TXNRD2 isoform 3 (UniProt Q9NNW7)
Chain of UniProt Q9NNW7 (Q9NNW7 whole entry, looked up): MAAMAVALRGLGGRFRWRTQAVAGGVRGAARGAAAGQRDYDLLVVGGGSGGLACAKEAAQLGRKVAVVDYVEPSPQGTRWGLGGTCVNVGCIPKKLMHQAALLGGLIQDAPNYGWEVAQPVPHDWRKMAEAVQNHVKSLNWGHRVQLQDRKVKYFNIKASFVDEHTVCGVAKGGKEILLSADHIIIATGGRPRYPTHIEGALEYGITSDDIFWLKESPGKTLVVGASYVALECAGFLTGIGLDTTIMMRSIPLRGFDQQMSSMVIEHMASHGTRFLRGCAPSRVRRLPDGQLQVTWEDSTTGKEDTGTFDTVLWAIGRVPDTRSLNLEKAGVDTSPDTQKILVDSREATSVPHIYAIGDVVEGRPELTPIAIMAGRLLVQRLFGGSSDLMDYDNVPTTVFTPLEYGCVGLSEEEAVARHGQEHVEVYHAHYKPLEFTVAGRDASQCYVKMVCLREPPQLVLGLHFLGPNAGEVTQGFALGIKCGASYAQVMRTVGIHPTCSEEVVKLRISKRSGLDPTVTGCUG
inactive: erlotinib 0.024 | [2] 0.035 | [4] 0.14 | IRAK-1-4 Inhibitor I -0.006

— the supplement of paper PMC10849652
